From PubChem BioAssay AID588511 (Johns Hopkins Ion Channel Center, 2011)
Among all 310,000 compounds or so, about 3,600 (1.2%) were called active.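 The calls were made as follows: active = ratio plate-corrected score three or more library SD toward inhibition, starting fluorescence score within five deviations; inactive = the rest.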 Only a selection was taken, and actives are over-represented in it overall.

Target: Anoctamin-1 (Mus musculus) (UniProt Q8BHY3)
Assay: TMEM16A chloride channel inhibitors, primary screen, cell-based, HTS (AID 588511);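 as to normalized B-score (activity score, 25-100; higher = stronger inhibition): score derived from kinetic fluorescence span divided by baseline fluorescence per well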
Conditions: HEK293 TMEM16A/YFP iodide influx fluorescence, ionomycin; at 10 µM

Sequence of Anoctamin-1 (Mus musculus) (Q8BHY3 whole entry, looked up): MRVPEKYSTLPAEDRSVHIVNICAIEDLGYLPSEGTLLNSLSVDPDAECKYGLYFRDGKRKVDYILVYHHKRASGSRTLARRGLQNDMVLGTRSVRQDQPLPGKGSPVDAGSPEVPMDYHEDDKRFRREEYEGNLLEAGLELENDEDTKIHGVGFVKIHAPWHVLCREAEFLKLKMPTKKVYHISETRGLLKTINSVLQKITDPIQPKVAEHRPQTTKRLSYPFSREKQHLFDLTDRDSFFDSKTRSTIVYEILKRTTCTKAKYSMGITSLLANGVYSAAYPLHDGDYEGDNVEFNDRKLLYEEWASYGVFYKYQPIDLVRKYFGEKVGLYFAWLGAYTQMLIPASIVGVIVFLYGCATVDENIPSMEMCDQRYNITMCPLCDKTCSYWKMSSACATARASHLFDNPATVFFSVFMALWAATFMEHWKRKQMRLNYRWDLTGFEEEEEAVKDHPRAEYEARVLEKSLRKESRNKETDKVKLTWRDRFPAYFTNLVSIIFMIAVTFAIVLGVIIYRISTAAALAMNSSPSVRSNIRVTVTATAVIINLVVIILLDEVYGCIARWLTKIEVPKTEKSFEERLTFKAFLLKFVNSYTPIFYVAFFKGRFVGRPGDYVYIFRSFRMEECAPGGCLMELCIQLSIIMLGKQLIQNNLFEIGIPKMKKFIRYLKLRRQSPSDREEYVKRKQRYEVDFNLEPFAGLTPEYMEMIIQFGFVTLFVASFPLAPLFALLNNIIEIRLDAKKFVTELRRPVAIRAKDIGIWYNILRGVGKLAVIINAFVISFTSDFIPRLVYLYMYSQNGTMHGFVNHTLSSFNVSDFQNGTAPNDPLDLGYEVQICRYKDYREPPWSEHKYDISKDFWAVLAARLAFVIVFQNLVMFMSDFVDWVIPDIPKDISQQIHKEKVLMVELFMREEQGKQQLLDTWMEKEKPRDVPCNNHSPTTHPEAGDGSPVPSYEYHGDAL

| SMILES | normalized B-score (activity score, 25-100; higher = stronger inhibition) |
| --- | --- |
| CCCCSc1nnc2c(n1)OC=Nc1ccccc1-2 | inactive |
| CC(=O)Nc1ccc(OC(=O)COc2ccc(Br)cc2)cc1 | inactive |
| Cc1[nH]n(-c2cccc(Cl)c2)c(=O)c1-c1ccc(Cl)cc1 | 25 (active) |
| COc1ccc(N(C)S(=O)(=O)c2ccc3c(c2)CC(C)N3C(=O)C2CC2)c(OC)c1 (stereo not given) | inactive |
| Cc1cc(C)c(NC(=O)CN2CCCCCC2)c(C)c1 | inactive |
| COCCCNC(=O)C1CCN(c2ccc(N3CCOCC3)nn2)CC1 | inactive |
| Cc1ccc(-c2nnc(CN3CCN(C)CC3)o2)cc1 | inactive |
| CCN1CCCC1CNC(=O)Cn1cnc2ccc(S(=O)(=O)N3CCC(C)CC3)cc2c1=O (stereo not given) | 25 (active) |
| CCOC(=O)N1CCN(Cc2nc3cc(NC(C)=O)ccc3n2C)CC1 | inactive |
| O=C(c1ccc(=O)oc1)N1CCC(C(O)(c2ccccc2)c2ccccc2)CC1 | inactive |
| CCOC(=O)N1CCN(C(=O)c2ccc3nc4cc(Cl)ccc4c(=O)n3c2)CC1 | inactive |
| CCOc1ccc(NC(=O)c2ccccc2NS(C)(=O)=O)cc1 | inactive |
| CC1CCCCN1CCCNC(=O)Cn1ncc2c([nH]c3ccccc32)c1=O (stereo not given) | inactive |
| Cc1ccc2c(c1)N(CC(=O)N1CCCC(C)C1)C(=O)CO2 (stereo not given) | inactive |
| CC(=O)c1cccc(NC(=O)N2CCCC2C(=O)NCCc2ccccc2)c1 (stereo not given) | inactive |
| Cc1ccsc1C(=O)N[C@@H](C)c1nnc2ccccn12 | inactive |
| COCCN(C(=O)CCC(=O)Nc1nccs1)C(C(=O)NCCC(C)C)c1ccc(F)cc1 (stereo not given) | inactive |
| O=C(Cc1ccc(Cl)c(Cl)c1)Nc1ccc(SC(F)F)cc1 | inactive |
| CNS(=O)(=O)c1cnccc1N1CCN(c2cccc(C)c2)CC1 | inactive |
| Oc1cc2c(cc1O)CN(C(=S)NCCc1ccc(Cl)cc1)CCC2 | 25 (active) |
| COc1cccc(/C=C/C(=O)Nc2ccc3c(c2)OCCO3)c1 | inactive |
| CCOC(=O)C1CCN(Cc2nnc(-c3cccc(Br)c3)o2)CC1 | inactive |
| COc1ccc(NC(=O)C2CCN(S(=O)(=O)c3ccc4[nH]c(=O)oc4c3)CC2)c(OC)c1 | inactive |
| COc1cc(C(C(=O)NC2CCCC2)N(C(=O)c2ccco2)c2ccccc2C(C)=O)cc(OC)c1OC (stereo not given) | inactive |

| SMILES | normalized B-score (activity score, 25-100; higher = stronger inhibition) |
| --- | --- |
| CCOC(=O)N1CCN(C(=O)c2ccc3c(c2)N(Cc2ccc(C)cc2)CCS3)CC1 | 25 (active) |
| COc1cccc(NC(=O)c2ccc(S(=O)(=O)N(C)C)cc2)c1 | inactive |
| Cc1ccc(-c2csc(-c3c[nH]c4ccccc34)n2)cc1 | 100 (active) |
| Cn1c(=O)n(C)c2cc(S(=O)(=O)N3CCCc4ccccc43)ccc21 | 25 (active) |
| Cc1ccc2c(c1)N(CC(=O)NCCCN1CCCCC1)C(=O)c1cccnc1O2 | inactive |
| Cc1oc2nc(SCC(=O)Nc3ccc(S(N)(=O)=O)cc3)nc(NC(=O)c3ccccc3)c2c1C | inactive |
| COc1ccc(-c2nc(CCNC(=O)c3ccc(Br)o3)cs2)cc1 | 100 (active) |
| CCCc1ccc(OCC(=O)NNC(=S)NC(=O)c2ccco2)cc1 | inactive |
| Clc1ccccc1SCc1nc2ccccc2[nH]1 | inactive |
| CCCOc1ccc(Cc2c(Cl)nc(SC)nc2NC)cc1 | 100 (active) |
| O=C1NC(c2ccccc2)=NC1(Nc1ccccn1)C(F)(F)F (stereo not given) | inactive |
| CC(Oc1ccc(Cl)cc1)c1ccnn1S(C)(=O)=O (stereo not given) | inactive |
| Cn1c(CN2CCOCC2)nc2cc(NC(=O)c3ccc(Cl)cc3)ccc21 | 100 (active) |
| Cc1ccc(OCCCC(=O)Nc2ccc(S(=O)(=O)Nc3cc(C)nc(C)n3)cc2)cc1 | inactive |
| Cc1cccc(-c2c(NC(=O)c3ccco3)oc3ccc(Cl)cc3c2=O)c1 | inactive |
| COc1ccccc1-n1c(SCC(=O)Nc2cccc(C(=O)O)c2)nnc1-c1ccccc1O | inactive |
| COc1cc(OC)cc(C(=O)NNC(=O)CNC(=O)c2ccc(Br)o2)c1 | inactive |
| O=C(C1CCN(S(=O)(=O)c2ccc(Br)s2)CC1)N1CCN(c2ccccc2)CC1 | inactive |
| COc1ccc(S(=O)(=O)NCCCc2ccccc2)cc1 | inactive |
| CCCn1nnnc1NCc1ccc(OC)cc1 | inactive |
| CCN(C(=O)Cc1nc(N)n[nH]1)C1(C(=O)Nc2ccccc2)CCCCC1 | inactive |
| COc1ccc(OC)c2sc(NC(=O)C3COc4ccccc4O3)nc12 (stereo not given) | inactive |
| CSc1cccc(NC(=S)N(C(C)C)C(C)c2ccccn2)c1 (stereo not given) | 25 (active) |
| CC(=O)N(C1=C(Cl)C(=O)c2ccccc2C1=O)c1ccc(C(=O)O)cc1 | 100 (active) |

| SMILES | normalized B-score (activity score, 25-100; higher = stronger inhibition) |
| --- | --- |
| C[C@@H]1C[C@@H]2O[C@H]2/C=C\C=C\C(=O)Cc2c(Cl)c(O)cc(O)c2C(=O)O1 | inactive |
| CCn1nccc1C(=O)Nc1ccc(S(=O)(=O)NC23CC4CC(CC(C4)C2)C3)cc1 | 25 (active) |
| Cc1ccc2c(c1)N(S(=O)(=O)c1cc(-c3cc(C)no3)ccc1C)CCO2 | 25 (active) |
| CC1CCN(Cc2nc3c(c(=O)n(C)c(=O)n3C)n2CCc2ccccc2)CC1 | inactive |
| CSc1ncc(Sc2ccccc2)c(C(=O)O)n1 | inactive |
| O=C(COC(=O)CNS(=O)(=O)c1ccccc1)NC12CC3CC(CC(C3)C1)C2 | inactive |
| CCc1ccc[n+](-c2nc([O-])sc2C=O)c1 | inactive |
| CCN(CC)C(=O)CSC(Nc1cccc(F)c1)=C(C#N)C#N | inactive |
| CCc1c(C)sc(NC(=O)c2cccs2)c1C(N)=O | inactive |
| Cc1ccc(-n2ncc3c(N4CCN(c5ccc(F)cc5)CC4)ncnc32)c(C)c1 | 100 (active) |
| COc1ccc(-c2c(-c3ccc(OC)cc3O)nc(C)nc2C(F)(F)F)cc1 | inactive |
| C=CCOc1ccc(/C=C/C(=O)OC(C)C(=O)Nc2ccc(NC(C)=O)cc2)cc1 (stereo not given) | inactive |
| CCOC(=O)c1cccc(NC(=O)CCc2c(C)nc3ncnn3c2C)c1 | inactive |
| CC1Cc2ccccc2N1S(=O)(=O)c1c(N)n(C)c(=O)n(C)c1=O (stereo not given) | inactive |
| COC(=O)[C@@H]1CC(O)CN1C(=O)C12CC3CC(CC(C3)C1)C2 (stereo not given in full) | inactive |
| NC(=O)c1c(NC(=O)c2ccccc2)sc2c1CCCC2 | inactive |
| CCC(=O)Nc1ccc2nc(C)n(Cc3ccccc3Cl)c(=O)c2c1 | 100 (active) |
| COc1cc(NC(=O)C2=CC(c3ccco3)=NS(=O)(=O)N2C)cc(OC)c1OC | inactive |
| C=CCn1c(SCC(=O)Nc2nc3ccccc3s2)nnc1-c1ccccc1O | 100 (active) |
| Fc1ccccc1COc1cccc2cccnc12 | inactive |
| COc1ccc(CCNC(=S)N2CCN(S(=O)(=O)c3ccc(Cl)cc3)CC2)cc1 | inactive |
| COC(C[C@@H]1O[C@@H]1C(=O)[C@H](C)OCc1ccccc1)OC | inactive |
